PubChem BioAssay AID743318 (Broad Institute, 2014)
Entries with a potency or affinity are not part of this list. The source made the active and inactive calls.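 Rule for the calls: active = cytotoxic signal drop whose half-maximal concentration is at most twice the top valid dose; inconclusive = flat drop between 30% and 70%, or poor fit; inactive = the rest.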

Assay: A549 cell cytotoxicity, dose response, cytotoxicity control, plate reader, dry powder, set 7 (AID 743318)

For `Cc1ccc(C(C)C)c(OCCn2c(=S)[nH]c3c(C)cccc32)c1`, which outcome is on record?
Its outcome is “inactive”.

With `COCc1nc2ccccc2n1CCOc1ccc(C(C)(C)C)cc1` as the compound, how does the outcome read?
The outcome was “inactive”.

Which outcome does the source give for `Cc1cccc(OCCn2c(=S)[nH]c3c(F)cccc32)c1` here?
The outcome was “inactive”.

For `Cc1ccc(C(C)C)c(OCCn2c(=S)[nH]c3ccc(F)cc32)c1`, which outcome is on record?
The outcome was “inactive”.

For `Cc1ccc(OCCn2c(=S)[nH]c3ccccc32)c(C(C)C)c1`, which outcome is on record?
Its outcome is “inactive”.

Which outcome does the source give for `Cc1ccc(OCCn2cnc3ccccc32)cc1` here?
Its outcome is “inactive”.

Which outcome does the source give for `Cc1ccc(C)c(OCCn2c(=S)[nH]c3ccccc32)c1` here?
Its outcome is “inactive”.

Which outcome does the source give for `c1ccc(OCCn2cnc3ccccc32)cc1` here?
Its outcome is “inactive”.

For `Cc1ccc(OCCn2c(=S)[nH]c3ccccc32)c(C)c1`, which outcome is on record?
Its outcome is “inactive”.

For `Cc1ccc(C(C)C)c(OCCn2c(=S)[nH]c3c(Cl)cccc32)c1`, which outcome is on record?
Its outcome is “inactive”.

Which outcome does the source give for `Cc1ccc(OCCn2c(C)nc3ccccc32)cc1` here?
The outcome was “inactive”.

For `CC(C)c1ccccc1OCCn1c(=S)[nH]c2ccccc21`, which outcome is on record?
The outcome was “inactive”.

For `O=c1[nH]c2ccccc2n1CCOc1ccccc1`, which outcome is on record?
Its outcome is “inactive”.

Which outcome does the source give for `CC(C)(C)c1ccc(OCCn2cnc3ccccc32)cc1` here?
The outcome was “inactive”.

With `Cc1cccc2[nH]c(=S)n(CCOc3ccccc3)c12` as the compound, how does the outcome read?
Its outcome is “inactive”.

Which outcome does the source give for `Cc1ccc(C(C)C)c(OCCn2c(=S)[nH]c3ccc(Cl)cc32)c1` here?
Its outcome is “inactive”.

For `Cc1ccc2c(c1)[nH]c(=S)n2CCOc1ccccc1`, which outcome is on record?
Its outcome is “inactive”.

Which outcome does the source give for `Fc1ccc(OCCn2c(=S)[nH]c3ccccc32)cc1` here?
Its outcome is “inactive”.

With `CSc1nc2ccccc2n1CCOc1cc(C)ccc1C(C)C` as the compound, how does the outcome read?
The outcome was “inactive”.

For `Fc1cccc(OCCn2c(=S)[nH]c3ccccc32)c1`, which outcome is on record?
Its outcome is “inactive”.

With `COc1cccc(OCCn2c(=S)[nH]c3ccccc32)c1` as the compound, how does the outcome read?
The outcome was “inactive”.

For `CCOc1ccc(OCCn2c(=S)[nH]c3ccccc32)cc1`, which outcome is on record?
The outcome was “inactive”.

For `S=c1[nH]c2ccccc2n1CCOc1ccccc1`, which outcome is on record?
The outcome was “inactive”.

With `Cc1ccc(OCCn2c(=S)[nH]c3ccccc32)cc1` as the compound, how does the outcome read?
Its outcome is “inactive”.

For `Cc1cccc(OCCn2c(=S)[nH]c3ccccc32)c1`, which outcome is on record?
The outcome was “inactive”.
